Results reported in the supplement of paper PMC7366291.
Where a name gives a salt, the structure may show the parent alone. ± gives the standard deviation or the standard deviation of the averaged measurements.

Tests used:
Settings in all cases: 25 µM; exposure: 24-48 hpf
[1] = tested on: Danio rerio Tg(wt1b:EGFP) embryo, pronephros; test: glomerular separation, fold change vs DMSO control; higher = glomeruli further apart (abnormal)
Outline: (§1)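 In HEPES-buffered E3 with 0.003% PTU and 0.5% DMSO, dechorionated Tg(wt1b:EGFP) zebrafish embryos were exposed to 25 μM compound from 24 to 48 hpf at 28.5°C. Pronephroi were then imaged dorsally at 470 nm in 10 z-slices, in 96-well plates filled with agarose. On maximum projections, a Fiji macro turned 16 manually placed reference points into distances and angles, and values more than 2 SD from the feature mean were excluded. Features are fold changes relative to the mean of DMSO-treated embryos from the same day.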

[2] = tested on: Danio rerio Tg(wt1b:EGFP) embryo, pronephros; test: glomerular width (mean of left and right), fold change vs DMSO control; higher = wider glomerulus
Outline: as §1

[3] = tested on: Danio rerio Tg(wt1b:EGFP) embryo, pronephros; test: fraction of imaged embryos annotated as normal kidney; higher = less nephrotoxic; extreme values may be limits of the assay
Outline: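 The read-out is the proportion of embryos in each treatment manually annotated as normal-kidney. Exposure ran from 24 to 48 hpf at 28.5°C in 12-well plates, using dechorionated Tg(wt1b:EGFP) zebrafish embryos in 5 mM HEPES-buffered E3 with 0.003% PTU, 0.5% DMSO and 25 μM compound. For imaging, larvae were anaesthetised with tricaine, positioned dorsally in agarose-filled 96-well plates and captured by widefield fluorescence (470 nm, 10 z-slices), with scoring done on maximum projections.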

[4] = tested on: Danio rerio Tg(wt1b:EGFP) embryo, pronephros; test: pronephric angle neck segment to proximal convoluted tubule (mean of left and right), fold change vs DMSO control; higher = larger pronephric angle
Outline: as §1

## Cc1ccc(C)c(OCCCC(C)(C)C(=O)O)c1 [Gemfibrozil]
[1]
  glomerular separation: 5.88 ± 2.2
[2]
  glomerular width: 0.602 ± 0.06
[3]
  fraction of imaged embryos annotated as normal kidney: 0
[4]
  pronephric angle neck segment: 1.73 ± 0.11

## Nc1nc2ccc(OC(F)(F)F)cc2s1 [Riluzole hydrochloride]
[1]
  glomerular separation: 0.834 ± 0.22
[2]
  glomerular width: 0.964 ± 0.02
[3]
  fraction of imaged embryos annotated as normal kidney: 0.833
[4]
  pronephric angle neck segment: 1.036 ± 0.0021

## CCOC(=O)C(C)(C)Oc1ccc(Cl)cc1 [Clofibrate]
[1]
  glomerular separation: 2.62 ± 1.7
[2]
  glomerular width: 0.608 ± 0.044
[3]
  fraction of imaged embryos annotated as normal kidney: 0
[4]
  pronephric angle neck segment: 1.66 ± 0.033

## O=c1oc2ccccc2c(O)c1Cc1c(O)c2ccccc2oc1=O [Dicumarol]
[1]
  glomerular separation: 0.799 ± 0.23
[2]
  glomerular width: 0.772 ± 0.025
[3]
  fraction of imaged embryos annotated as normal kidney: 0.9
[4]
  pronephric angle neck segment: 1.14 ± 0.08

## c1ccc(CN(CC2=NCCN2)c2ccccc2)cc1 [Antazoline hydrochloride]
[1]
  glomerular separation: 1.08 ± 0.41
[2]
  glomerular width: 1.04 ± 0.016
[3]
  fraction of imaged embryos annotated as normal kidney: 0.833
[4]
  pronephric angle neck segment: 0.9446 ± 0.00065

## CC(=O)N1CCN(c2ccc(OCC3COC(Cn4ccnc4)(c4ccc(Cl)cc4Cl)O3)cc2)CC1 (stereo not given) [Ketoconazole]
[1]
  glomerular separation: 0.931 ± 0.28
[2]
  glomerular width: 1.01 ± 0.082
[3]
  fraction of imaged embryos annotated as normal kidney: 0.75
[4]
  pronephric angle neck segment: 0.994 ± 0.04

## CN1CCN(c2c(F)cc3c(=O)c(C(=O)O)cn4c3c2SCC4)CC1 [Rufloxacin]
[1]
  glomerular separation: 0.835 ± 0.21
[2]
  glomerular width: 0.9236 ± 0.0089
[3]
  fraction of imaged embryos annotated as normal kidney: 1
[4]
  pronephric angle neck segment: 0.986 ± 0.027

## CCN(CC)CCc1nc(-c2ccccc2)no1 [Oxalamine citrate salt]
[1]
  glomerular separation: 0.929 ± 0.43
[2]
  glomerular width: 0.933 ± 0.016
[3]
  fraction of imaged embryos annotated as normal kidney: 0.917
[4]
  pronephric angle neck segment: 0.893 ± 0.035

## O=C(O)c1cc(-c2ccc(F)cc2F)ccc1O [Diflunisal]
[1]
  glomerular separation: 4.51 ± 2.5
[2]
  glomerular width: 0.881 ± 0.022
[3]
  fraction of imaged embryos annotated as normal kidney: 0.0833
[4]
  pronephric angle neck segment: 1.69 ± 0.17

## Nc1c2ccccc2nc2ccccc12 [Aminacrine]
[1]
  glomerular separation: 0.947 ± 0.57
[2]
  glomerular width: 1.01 ± 0.055
[3]
  fraction of imaged embryos annotated as normal kidney: 1
[4]
  pronephric angle neck segment: 0.996 ± 0.028

## COC(=O)Nc1nc2cc(C(=O)c3ccc(F)cc3)ccc2[nH]1 [Flubendazol]
[1]
  glomerular separation: 1.81 ± 0.69
[2]
  glomerular width: 0.934 ± 0.034
[3]
  fraction of imaged embryos annotated as normal kidney: 0.833
[4]
  pronephric angle neck segment: 1.11 ± 0.15

## Cc1ccc(-c2ncc(Cl)cc2-c2ccc(S(C)(=O)=O)cc2)cn1 [Etoricoxib]
[1]
  glomerular separation: 0.967 ± 0.19
[2]
  glomerular width: 1.023 ± 0.0032
[3]
  fraction of imaged embryos annotated as normal kidney: 0.833
[4]
  pronephric angle neck segment: 1.04 ± 0.042

## CNC1(C)C2CCC(C2)C1(C)C (stereo not given) [Mecamylamine hydrochloride]
[1]
  glomerular separation: 1.09 ± 0.32
[2]
  glomerular width: 0.973 ± 0.089
[3]
  fraction of imaged embryos annotated as normal kidney: 0.833
[4]
  pronephric angle neck segment: 1.07 ± 0.074

## N=C(N)N/N=C/c1c(Cl)cccc1Cl [Guanabenz acetate]
[1]
  glomerular separation: 1.12 ± 0.47
[2]
  glomerular width: 1.072 ± 0.01
[3]
  fraction of imaged embryos annotated as normal kidney: 1
[4]
  pronephric angle neck segment: 0.9461 ± 0.00069

## O=C1c2cccc3c2[C@H](CCC3)CN1[C@@H]1CN2CCC1CC2 [Palonosetron hydrochloride]
[1]
  glomerular separation: 1.08 ± 0.37
[2]
  glomerular width: 0.975 ± 0.023
[3]
  fraction of imaged embryos annotated as normal kidney: 0.667
[4]
  pronephric angle neck segment: 1 ± 0.038

## NS(=O)(=O)c1cc(C2(O)NC(=O)c3ccccc32)ccc1Cl (stereo not given) [Chlorthalidone]
[1]
  glomerular separation: 1.04 ± 0.23
[2]
  glomerular width: 1.04 ± 0.079
[3]
  fraction of imaged embryos annotated as normal kidney: 0.75
[4]
  pronephric angle neck segment: 1.02 ± 0.073

## CC(=O)Nc1ccc(OCC(O)CNC(C)C)cc1 (stereo not given) [Practolol]
[1]
  glomerular separation: 1.01 ± 0.36
[2]
  glomerular width: 0.986 ± 0.081
[3]
  fraction of imaged embryos annotated as normal kidney: 0.833
[4]
  pronephric angle neck segment: 1.02 ± 0.051

## N[C@@H]1CCCCN(c2c(F)cc3c(=O)c(C(=O)O)cn(C4CC4)c3c2Cl)C1 [Besifloxacin hydrochloride]
[1]
  glomerular separation: 0.997 ± 0.35
[2]
  glomerular width: 1.02 ± 0.033
[3]
  fraction of imaged embryos annotated as normal kidney: 0.833
[4]
  pronephric angle neck segment: 1.02 ± 0.018

## CC(C)(C)C(=O)OCOC(=O)[C@@H]1N2C(=O)[C@@H](/N=C/N3CCCCCC3)[C@H]2SC1(C)C [Pivmecillinam hydrochloride]
[1]
  glomerular separation: 0.772 ± 0.17
[2]
  glomerular width: 1.101 ± 0.0091
[3]
  fraction of imaged embryos annotated as normal kidney: 0.75
[4]
  pronephric angle neck segment: 1.04 ± 0.012

## CC(=O)OCC(=O)[C@@]1(O)CC[C@H]2[C@@H]3CCC4=CC(=O)CC[C@]4(C)[C@@]3(F)[C@@H](O)C[C@@]21C [Fludrocortisone acetate]
[1]
  glomerular separation: 1.6 ± 0.63
[2]
  glomerular width: 1.23 ± 0.023
[3]
  fraction of imaged embryos annotated as normal kidney: 0.583
[4]
  pronephric angle neck segment: 1.18 ± 0.16

## CN(C)C(=O)C(CCN1CCC(O)(c2ccc(Cl)cc2)CC1)(c1ccccc1)c1ccccc1 [Loperamide hydrochloride]
[1]
  glomerular separation: 1.07 ± 0.32
[2]
  glomerular width: 1.04 ± 0.12
[3]
  fraction of imaged embryos annotated as normal kidney: 0.667
[4]
  pronephric angle neck segment: 1.03 ± 0.065

## COC(=O)C1=C(C)NC(C)=C(C(=O)OC)C1c1ccccc1[N+](=O)[O-] [Nifedipine]
[1]
  glomerular separation: 1.1 ± 0.54
[2]
  glomerular width: 1.05 ± 0.077
[3]
  fraction of imaged embryos annotated as normal kidney: 0
[4]
  pronephric angle neck segment: 1.33 ± 0.09

## CCCCC(=O)O[C@H]1CC[C@H]2[C@@H]3CCc4cc(O)ccc4[C@H]3CC[C@]12C [Estradiol Valerate]
[1]
  glomerular separation: 1.02 ± 0.37
[2]
  glomerular width: 0.925 ± 0.016
[3]
  fraction of imaged embryos annotated as normal kidney: 0.583
[4]
  pronephric angle neck segment: 1.134 ± 0.0028

## COc1ncnc(NS(=O)(=O)c2ccc(N)cc2)c1OC [Sulfadoxine]
[1]
  glomerular separation: 0.694 ± 0.18
[2]
  glomerular width: 0.997 ± 0.062
[3]
  fraction of imaged embryos annotated as normal kidney: 0.833
[4]
  pronephric angle neck segment: 1.02 ± 0.066

## CC[N+](C)(CC)CCOC(=O)C1c2ccccc2Oc2ccccc21 [Methantheline bromide]
[1]
  glomerular separation: 0.979 ± 0.45
[2]
  glomerular width: 0.996 ± 0.029
[3]
  fraction of imaged embryos annotated as normal kidney: 0.917
[4]
  pronephric angle neck segment: 1.045 ± 0.0066

## Nc1nc2[nH]cc(CCc3ccc(C(=O)N[C@@H](CCC(=O)O)C(=O)O)cc3)c2c(=O)[nH]1 [Pemetrexed disodium]
[1]
  glomerular separation: 0.831 ± 0.39
[2]
  glomerular width: 1.08 ± 0.041
[3]
  fraction of imaged embryos annotated as normal kidney: 0.833
[4]
  pronephric angle neck segment: 0.972 ± 0.057

## CC(=O)[C@H]1CC[C@H]2[C@@H]3CC=C4C[C@@H](O)CC[C@]4(C)[C@H]3CC[C@]12C [Pregnenolone]
[1]
  glomerular separation: 1.31 ± 0.74
[2]
  glomerular width: 1.14 ± 0.018
[3]
  fraction of imaged embryos annotated as normal kidney: 0.583
[4]
  pronephric angle neck segment: 0.999 ± 0.16

## CCCN(CCC)S(=O)(=O)c1ccc(C(=O)O)cc1 [Probenecid]
[1]
  glomerular separation: 1.41 ± 0.61
[2]
  glomerular width: 0.907 ± 0.091
[3]
  fraction of imaged embryos annotated as normal kidney: 0.833
[4]
  pronephric angle neck segment: 0.915 ± 0.028

## CN(C)CCN(Cc1cccs1)c1ccccn1 [Methapyrilene hydrochloride]
[1]
  glomerular separation: 0.984 ± 0.37
[2]
  glomerular width: 0.99 ± 0.077
[3]
  fraction of imaged embryos annotated as normal kidney: 0.917
[4]
  pronephric angle neck segment: 0.9838 ± 0.0071

## CCN(CC)CCNC(=O)c1cc(Br)c(N)cc1OC [Bromopride]
[1]
  glomerular separation: 0.903 ± 0.35
[2]
  glomerular width: 1.04 ± 0.015
[3]
  fraction of imaged embryos annotated as normal kidney: 1
[4]
  pronephric angle neck segment: 1.02 ± 0.036
